We go through 30 compounds from PubChem BioAssay (NCATS).

Records with an inconclusive call do not appear. The source made the active and inactive calls. Calls come from the whole dose curve; as a rule, active = well fitted inhibition curve with a large enough effect; inconclusive = small, poorly fitted or top-dose-only effect; inactive = flat fitted curve, though single readings scatter.

Experiment in all cases: qHTS profiling for inhibitors of Plasmodium falciparum proliferation (AID 504749); note: nearly all actives have a fitted effect of over 60% in size
What all share (details): P. falciparum in erythrocytes, SYBR Green DNA, 72 h; series mostly up to 28.7 µM
A general note: In qHTS, concentration-response curves come from the screen itself.

The subject of one experiment is JCK. In short, it runs like this: (§1)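 Parasite proliferation within erythrocytes, 72 h exposure. Endpoint: SYBR Green I fluorescence after overnight lysis at room temperature. Controls: 0.29 uM artemisinin, DMSO.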
The next experiment relates to N140. In short, it runs like this: as §1
A further experiment relates to P93_24. In a few lines:
as §1

For the next experiment, the system named is P94_40. In a few lines:
as §1

The subject of a further experiment is PAD. In a few lines: as §1
The next experiment has as its system PC15. In a few lines: as §1
The next experiment relates to PC26. In short, it runs like this:
as §1

A further experiment relates to PC49. In short, it runs like this:
as §1

A further experiment concerns SC27B. In short, it runs like this: as §1
Another experiment has as its system ICS. In short, it runs like this:
as §1
Potency is the fitted concentration of half-maximal effect.

As to `COc1ccccc1Oc1c(NS(=O)(=O)c2ccc(C(C)(C)C)cc2)nc(-c2ncccn2)nc1OCCO`, the Potency result in the experiment on JCK, with N140, with P93_24, in the experiment with P94_40, with PAD and in the experiment on PC15 was “inactive” each time. Besides, the Potency result with PC26, with PC49 and in the experiment with SC27B was “inactive” in each case.

Take `Cc1[nH]c(C)c(Cl)c(=O)c1Cl`: the Potency result in the experiment on JCK, in the experiment on N140, with P93_24, in the experiment with P94_40, in the experiment with PAD and in the experiment on PC49 was “inactive” throughout. In the experiment with SC27B, the Potency result was “inactive”.

Consider `NC(=O)CC[C@@H](N)C(=O)O`, for which the Potency entry in the experiment with ICS, with JCK, in the experiment on N140, in the experiment on P94_40, in the experiment on PAD and in the experiment with PC15 was “inactive” in each case. Besides, the Potency entry with PC26, in the experiment with PC49 and in the experiment with SC27B was “inactive” throughout.

For `NCc1ccc(S(N)(=O)=O)cc1`, the Potency in the experiment on ICS was 2.51 µM (active). In addition, the Potency entry in the experiment on JCK, in the experiment with N140, in the experiment with P94_40, in the experiment on PAD, in the experiment on PC15 and in the experiment with PC49 was “inactive” throughout. In the experiment with SC27B, the Potency entry is “inactive”.

`Cc1cc(O)cc(C)c1Cl`: the Potency in the experiment with ICS was 3.55 µM (active); in the experiment with PC26, 12 µM (active). Moreover, in the experiment with SC27B, the Potency result is “inactive”.

In the case of `CC(=O)SC[C@@H](Cc1ccccc1)C(=O)NCC(=O)OCc1ccccc1`, the Potency result with JCK, in the experiment on N140, in the experiment on P93_24, in the experiment with P94_40, in the experiment with PAD and in the experiment on PC15 was “inactive” each time. Moreover, the Potency result in the experiment on PC26, in the experiment on PC49 and with SC27B was “inactive” in each case.

Consider `CN(C/C=C/C#CC(C)(C)C)Cc1cccc2ccccc12`, for which the Potency entry in the experiment on JCK, in the experiment on N140, in the experiment with P93_24, in the experiment on PAD, in the experiment with PC15 and with PC26 was “inactive” each time. Moreover, the Potency result in the experiment with PC49 and with SC27B was “inactive” in each case.

With `CC(=O)NS(=O)(=O)c1ccc(N)cc1`, the Potency entry in the experiment on ICS, in the experiment on JCK, with N140, with P94_40, with PAD and in the experiment on PC15 was “inactive” each time. Further, the Potency result in the experiment with PC26, in the experiment on PC49 and in the experiment with SC27B was “inactive” in each case.

For `Cc1cc(C)c(NC(=O)CN(CC(=O)O)CC(=O)O)c(C)c1Br`, the Potency result with ICS, with JCK, in the experiment with PC15, in the experiment on PC26 and in the experiment on PC49 was “inactive” each time.

Consider `CCN(CC)CCOC(=O)C(c1ccccc1)c1ccccc1`, for which the Potency entry in the experiment with JCK, in the experiment on N140, in the experiment on P93_24, with P94_40, in the experiment on PAD and in the experiment on PC15 was “inactive” in each case. Also, the Potency result with PC26, in the experiment with PC49 and in the experiment with SC27B was “inactive” in each case.

Turning to `Cc1cc(OI)c(C(C)C)cc1-c1cc(C(C)C)c(OI)cc1C`, the Potency entry with JCK is “inactive”. Also, the values for the Potency with N140, in the experiment on P94_40 and in the experiment with PC15 were 12.6 µM (active), 11.2 µM (active) and 11.2 µM (active), respectively.

`O=C(/C=C/c1ccccc1)OCc1ccccc1`: the Potency entry in the experiment with JCK, in the experiment on N140, with P93_24, in the experiment with P94_40, in the experiment with PAD and with PC15 was “inactive” each time. In addition, the Potency entry in the experiment with PC26, in the experiment on PC49 and with SC27B was “inactive” each time.

Consider `O=C1C(c2[nH]c3ccccc3c2O)=Nc2ccccc21`, for which the Potency entry in the experiment with JCK and with PC49 was “inactive” throughout.

Regarding `CCN1CC(CCN2CCOCC2)C(c2ccccc2)(c2ccccc2)C1=O` (configuration not stated), the Potency entry in the experiment with JCK, in the experiment with PAD, in the experiment on PC15, in the experiment on PC26, with PC49 and with SC27B was “inactive” in each case.

`Cc1ncc(CO)c(CN)c1O`: the Potency result with ICS, with JCK, with N140, in the experiment with P94_40, with PC15 and with PC26 was “inactive” each time. Besides, the Potency result with PC49 and in the experiment on SC27B was “inactive” in each case.

On to `CC(=O)N(CC(O)CO)c1c(I)c(C(=O)NCC(O)CO)c(I)c(C(=O)NCC(O)CO)c1I` (configuration not stated), for which the Potency in the experiment with ICS was 7.08 µM (active). Moreover, the Potency result in the experiment with JCK, with P94_40, in the experiment on PC49 and with SC27B was “inactive” in each case.

`CC(CN(C)C)C(C)(O)Cc1ccc(Cl)cc1` (configuration not stated): the Potency result in the experiment on JCK, with PAD and in the experiment on PC15 was “inactive” in each case.

With `O=C1CC[C@@H](C(=O)O)N1`, the Potency result in the experiment with JCK, in the experiment with N140, in the experiment with P94_40, in the experiment with PAD, in the experiment with PC15 and in the experiment with PC26 was “inactive” throughout. For the same compound, the Potency entry in the experiment on PC49 and with SC27B was “inactive” throughout.

Consider `O=C(O)COC(=O)Cc1ccccc1Nc1c(Cl)cccc1Cl`, for which the Potency result in the experiment with ICS, in the experiment on JCK, in the experiment with N140, with P94_40, in the experiment on PAD and in the experiment on PC15 was “inactive” in each case. In addition, the Potency entry in the experiment with PC26, in the experiment on PC49 and in the experiment on SC27B was “inactive” each time.

Take `O=C1c2ccccc2C(=O)C1c1ccc(Br)cc1`: the Potency is 11.2 µM (active) in the experiment on ICS and 10 µM (active) in the experiment on P94_40. Moreover, the Potency entry with JCK, in the experiment on N140, in the experiment with PC15, in the experiment with PC49 and with SC27B was “inactive” throughout.

For `COc1cc(C(=O)NCCCCCC(=O)O)cc(OC)c1OC`, the Potency entry in the experiment on ICS, with N140, in the experiment on P93_24, with P94_40, in the experiment on PAD and with PC15 was “inactive” in each case. Besides, the Potency entry in the experiment with PC26, in the experiment on PC49 and in the experiment on SC27B was “inactive” each time.

Take `Cc1c(NC(C)C)c(=O)n(-c2ccccc2)n1C`: the Potency entry in the experiment on JCK, in the experiment on N140, with P93_24, with P94_40, with PAD and in the experiment with PC15 was “inactive” in each case. Moreover, the Potency entry with PC26, with PC49 and in the experiment on SC27B was “inactive” throughout.

`CN1C[C@@H]2C[C@H]1CN2c1cc2c(cc1F)c(=O)c(C(=O)O)cn2C1CC1`: the Potency entry with JCK, in the experiment with PAD and in the experiment on PC49 was “inactive” throughout. Further, the Potency with P93_24 was 1.58 µM (active).

Consider `Nc1c2c(nc3c1CCC3)CCCC2`, for which the figures for the Potency with ICS and in the experiment on P94_40 were 12.6 µM (active) and 11.2 µM (active), respectively.

Regarding `CC(=O)OC[C@H]1O[C@@](COC(C)=O)(O[C@H]2O[C@H](COC(C)=O)[C@@H](OC(C)=O)[C@H](OC(C)=O)[C@H]2OC(C)=O)[C@@H](OC(C)=O)[C@@H]1OC(C)=O`, the Potency entry with ICS, in the experiment with JCK, with PC15, with PC26 and in the experiment on PC49 was “inactive” each time. Besides, the Potency with P94_40 was 2.82 µM (active).

For the compound `NC(=O)NS(=O)(=O)c1ccc(N)cc1`, the Potency entry with JCK, in the experiment on N140, with P93_24, in the experiment on P94_40, with PAD and in the experiment with PC15 was “inactive” each time. In addition, the Potency result in the experiment with PC26, in the experiment on PC49 and in the experiment with SC27B was “inactive” each time.

Turning to `Nc1ncnc2c1ncn2[C@@H]1O[C@H](COP(=O)(O)O)[C@@H](O)[C@H]1O`, the Potency entry with JCK, in the experiment with N140, in the experiment on P93_24, with P94_40, in the experiment with PAD and in the experiment with PC15 was “inactive” throughout. Moreover, the Potency result in the experiment on PC26 and in the experiment with SC27B was “inactive” throughout.

As to `CC(C)CCOC(=O)c1ccc(N(C)C)cc1`, the Potency entry in the experiment on ICS, with JCK, in the experiment with P93_24, with P94_40, in the experiment on PAD and in the experiment on PC15 was “inactive” each time. For the same compound, the Potency entry in the experiment on PC26, in the experiment on PC49 and in the experiment with SC27B was “inactive” throughout.

In the case of `COC(=O)c1cccnc1`, the Potency entry in the experiment on ICS, with JCK, with N140, in the experiment on P94_40, in the experiment with PAD and with PC15 was “inactive” each time. For the same compound, the Potency result in the experiment with PC26 and in the experiment with SC27B was “inactive” in each case.

Regarding `Cc1cc(-n2nc3ccc(Cl)cc3n2)c(O)c(C(C)(C)C)c1`, the Potency entry in the experiment on ICS, with JCK, in the experiment with PC15, with PC26, in the experiment on PC49 and with SC27B was “inactive” each time.
